Results published in PubChem BioAssay (NCATS).
Inconclusive results are not listed. The source made the active and inactive calls. The call rests on the fitted dose curve; in most records, active means well fitted inhibition curve with a large enough effect; inconclusive means small, poorly fitted or top-dose-only effect; inactive means no such curve, though single readings can be large or run the other way.

Assay: BET inhibitor-based combinations targeting novel dependencies in MECOM-rearranged (r) AML: HNT-34 cell line (AID 2202234); further: nearly all actives have a fitted effect of over 35% in size
Details: HNT-34 AML viability, CellTiter-Glo luminescence, 48 h; series mostly up to 46 µM
Source text: Ecotropic viral insertion site 1 (EVI1) is located on chromosome 3q26.2 as part of the MECOM (MDS and EVI1 complex) locus. Under normal hematopoiesis, EVI1 is a regulator of hematopoietic stem cell maintenance and self-renewal and EVI1 levels decrease as the cells differentiate. In approximately 5-10% of de novo acute myeloid leukemia (AML) EVI1 is aberrantly expressed, including Chromosomal inv(3)(q21;q26.2) or t(3;3)(q21;q26.2) alterations (MECOM-r) that account for about 50% of AML with EVI1 overexpression 31. AMLs with high levels of EVI1 have a poor prognosis and an overall survival time averaging between 10-14 months. EVI1 overexpression confers resistance in leukemia cells, highlighting the need to develop new targeted therapies for EVI1 overexpressing AMLs. Here, we performed an unbiased chemical drug screening by evaluating the single agent activity of a collection of 2,480 oncology-focused, approved and investigational drugs (NCATS Mechanism Interrogation Plates, MIPE v5.0) against a panel of seven AML cell lines. These included four MECOM-r cell-lines (AML-191, AML-194, UCSD-AML1 and HNT-34) and three non-MECOM-r AMLs (MV4-11, OCI-AML3 and SET-2). Exploiting the mechanistic redundancy built in the library, we identified target-level sensitivities in MECOM-r AML cells and relative activity as compared to other AML subtypes.
A collection of 2480 mechanistically annotated dugs (MIPE v5.0) was used to screen four 3q26.2 rearranged AML cell lines and three non-3q26.2 rearranged AML cell lines. This library purposely exploits redundancy by including multiple inhibitors of key onco-targets, while simultaneously encompassing mechanistic diversity, targeting more than 800 distinct mechanisms of action. Briefly, cells were seeded in 5 uL of growth media using a Multidrop Combi dispenser into 1536 well white polystyrene tissue culture treated plates (Corning) at a density of 500cells/well. For each cell-line, for each of the 2480 drugs in MIPE v5.0 library, an 11-point dose curve was generated via a 1536 pin-tool. Plates were incubated for 48 hr at standard incubator conditions, covered by a stainless steel gasketed lid to prevent evaporation. Cell viability was determined by luminescence based, Cell Titer Glo assay (Promega). In detail, 3 uL of Cell Titer Glo were added to each well and plates were incubated at room temperature for 15 min with a stainless-steel lid in place. Luminescence readings were taken using a Viewlux (PerkinElmer) with a 2 s exposure time per plate. Compound dose-response curves were normalized to DMSO and empty well controls on each plate. Quantitative drug activity data from dose-response curves was determined utilizing area Under the Curve (AUC) and Z-transformed AUC (Z-AUC, a mean-centering transformation applied to each individual cell-line screened).
Potency means the concentration at half of the fitted maximal effect.

Row | Structure (SMILES) | Potency
1 | O=C1CCCC(=O)C1C(=O)c1ccc(C(F)(F)F)cc1[N+](=O)[O-] | inactive
2 | COCCCOc1ccnc(CS(=O)c2nc3ccccc3[nH]2)c1C (stereo not given) | inactive
3 | CC(C)C(=O)Nc1ncc(-c2cc(C(F)F)nn2-c2c(Cl)cccc2Cl)s1 | 16.6 µM (active)
4 | Nc1ncnc2c1c(-c1cnc3[nH]ccc3c1)nn2C1CCCC1 | 0.417 µM (active)
5 | Nc1nc(NCCNc2ncc(-n3ccnc3)c(-c3ccc(Cl)cc3Cl)n2)ccc1[N+](=O)[O-] | 4.17 µM (active)
6 | N#Cc1ccnc(Nc2cc(C3CCN(C4COC4)CC3)cc(N3CCC(F)(F)C3)n2)c1 | 0.833 µM (active)
7 | Cc1cc(C(C)(C)C)c(O)c(C)c1CC1=NCCN1 | inactive
8 | CN1CCN(C2CCN(C(=O)Nc3cc(Oc4ccc(NC(=O)C5(C(=O)Nc6ccc(F)cc6)CC5)c(F)c4)ccn3)CC2)CC1 | 3.72 µM (active)
9 | C=CC(=O)Nc1cc2c(Nc3ccc(F)c(Cl)c3)ncnc2cc1OCCCN1CCOCC1 | 2.63 µM (active)
10 | O=C(NCCO[N+](=O)[O-])c1cccnc1 | inactive
11 | CN1CCN2c3ncccc3Cc3ccccc3C2C1 (stereo not given) | inactive
12 | CCc1cccc(CC)c1NC(=O)N1Cc2[nH]nc(NC(=O)c3ccc(N4CCN(C)CC4)cc3)c2C1 | 0.742 µM (active)
13 | CNC1CCC(N(Cc2cccc(-c3ccncc3)c2)C(=O)c2sc3ccccc3c2Cl)CC1 (stereo not given) | 26.3 µM (active)
14 | COc1ccc2nc3cc(Cl)ccc3c(Nc3cc(CN4CCCC4)c(O)c(CN4CCCC4)c3)c2n1 | 11.8 µM (active)
15 | Cc1cc(C)c(/C=C2\C(=O)Nc3ccccc32)[nH]1 | 0.296 µM (active)
16 | Cc1cccc(-c2[nH]ncc2-c2ccc3ncccc3n2)n1 | 20.9 µM (active)
17 | CC[C@]1(O)C[C@H]2CN(CCc3c([nH]c4ccccc34)[C@@](C(=O)OC)(c3cc4c(cc3OC)N(C=O)[C@H]3[C@@](O)(C(=O)OC)[C@H](OC(C)=O)[C@]5(CC)C=CCN6CC[C@]43[C@@H]65)C2)C1 | 0.209 µM (active)
18 | CC(C)(Cc1ccc2ccccc2c1)NC[C@@H](O)COc1cccc(Cl)c1C#N | 16.6 µM (active)
19 | O=[N+]([O-])c1cn2c(n1)OC[C@@H](OCc1ccc(OC(F)(F)F)cc1)C2 | inactive
20 | CCCCc1oc2ccc(NS(C)(=O)=O)cc2c1C(=O)c1ccc(OCCCN(CCCC)CCCC)cc1 | 11.8 µM (active)

Row | Structure (SMILES) | Potency
21 | COc1cc2c(cc1OC)[C@@H]1C(=O)c3ccc4c(c3O[C@@H]1CO2)C=CC(C)(C)O4 | 23.5 µM (active)
22 | O=C(Nc1ccccc1-c1cn2c(CN3CCNCC3)csc2n1)c1cnc2ccccc2n1 | 20.9 µM (active)
23 | Cn1cc(-c2ccncc2)c(-c2ccc(OCc3ccc4ccccc4n3)cc2)n1 | 23.5 µM (active)
24 | CC[C@]1(O)CC2CN(CCc3c([nH]c4ccccc34)[C@@](C(=O)OC)(c3cc4c(cc3OC)N(C)[C@H]3[C@@](O)(C(=O)OC)[C@H](OC(C)=O)[C@]5(CC)C=CCN6CC[C@]43[C@@H]65)C2)C1 (stereo not given in full) | 0.209 µM (active)
25 | CC(C)NCC(O)c1ccc(O)c(O)c1 (stereo not given) | inactive
26 | CS(=O)(=O)N1CCC(NC(=O)c2[nH]ncc2NC(=O)c2c(Cl)cccc2Cl)CC1 | 2.09 µM (active)
27 | COC1CCC(N(C(=O)C2CCC(C)CC2)c2cc(C3=CCCCC3)sc2C(=O)O)CC1 (stereo not given) | inactive
28 | COc1ccc(CCN2CCN(CCCc3ccccc3)CC2)cc1OC | inactive
29 | CCOc1cc(C(=O)N2CCC(N3CCN(C)CC3)CC2)ccc1Nc1ncc2c(n1)N(C1CCCC1)c1ccccc1C(=O)N2C | 13.2 µM (active)
30 | CCC(C)(C)c1ccc(CC(C)CN2C[C@@H](C)O[C@@H](C)C2)cc1 (stereo not given in full) | inactive
31 | CCN(CC)CCNC(=O)c1ccc2nc(-c3ccccc3)c(-c3ccc(CN4CCC(n5c(=O)[nH]c6ccccc65)CC4)cc3)nc2c1 | 8.33 µM (active)
32 | Cc1nnc(NS(=O)(=O)c2ccc(N)cc2)s1 | inactive
33 | CC1(C)[C@@H](O)CC[C@]2(C)[C@H]3C(=O)C=C4[C@@H]5C[C@@](C)(C(=O)O)CC[C@]5(C)CC[C@@]4(C)[C@]3(C)CC[C@@H]12 | inactive
34 | CCN(CC)CCNC(=O)c1c(C)[nH]c(/C=C2\C(=O)Nc3ccc(F)cc32)c1C | 1.86 µM (active)
35 | NNC(=O)c1ccncc1 | inactive
36 | CC(C)C(=O)Nc1ccc([N+](=O)[O-])c(C(F)(F)F)c1 | inactive
37 | O=C(NOCC1CC1)c1ccc(F)c(F)c1Nc1ccc(I)cc1Cl | 8.33 µM (active)
38 | CC(C)C[C@H](NC(=O)[C@H](Cc1ccccc1)NC(=O)c1cnccn1)B(O)O | 0.0148 µM (active)
39 | Cn1ncnc1[C@H]1c2n[nH]c(=O)c3cc(F)cc(c23)N[C@@H]1c1ccc(F)cc1 | 0.166 µM (active)
40 | NC(=O)c1noc([C@H](CCCC2CCCCC2)CC(=O)NO)n1 | 2.95 µM (active)
